Screening data (PubChem)
CYP2C9 inhib = blockers of cytochrome P450 2C9 activity – biochemical, luminescence, ADME assay, primary screen | P11712 | CYP2C9 Supersomes, luciferin-H conversion | inhibition, % at 5 µM | hit rate 20% among 96,000;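 active = blocking of liver enzyme CYP2C9 beyond about 50% at 5 µM, limit read from the data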
CYP2C19 inhib = blockers of cytochrome P450 2C19 activity – biochemical, luminescence, ADME assay, primary screen | CYP2C19 Supersomes, luciferin-H EGE luminescence, 30 min | P33261 | inhibition, % at 5 µM | hit rate 21% among 96,000;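 active = CYP2C19 inhibition above a set limit at 5 µM in the primary screen, cut at about 50% in these data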;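 also: plate controls were negative control wells for no effect and 2.5 mM tranylcypromine positive control for full effect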
Target sequence (P33261 whole entry, looked up): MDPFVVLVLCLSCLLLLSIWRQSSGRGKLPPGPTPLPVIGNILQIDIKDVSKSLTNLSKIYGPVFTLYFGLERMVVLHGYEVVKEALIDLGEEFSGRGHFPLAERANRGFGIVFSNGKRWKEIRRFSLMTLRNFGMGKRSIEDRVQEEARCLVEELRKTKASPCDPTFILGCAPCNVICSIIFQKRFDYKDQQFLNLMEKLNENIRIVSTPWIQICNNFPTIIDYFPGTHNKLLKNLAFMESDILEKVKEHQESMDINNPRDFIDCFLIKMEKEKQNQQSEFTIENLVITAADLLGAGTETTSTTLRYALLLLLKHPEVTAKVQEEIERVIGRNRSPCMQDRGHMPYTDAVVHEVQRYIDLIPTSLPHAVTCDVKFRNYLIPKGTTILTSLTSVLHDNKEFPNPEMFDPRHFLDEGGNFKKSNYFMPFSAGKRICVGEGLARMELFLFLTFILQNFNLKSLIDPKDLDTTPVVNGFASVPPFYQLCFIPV
CYP2C19 activ = human CYP2C19 activators, primary screen, biochemical, luminescence; recombinant CYP2C19, luciferin-H EGE luminescence; hits give high values; 0 = fully inhibited enzyme, 1 = untreated enzyme; Cytochrome P450 2C19 (Homo sapiens), P33261; activation factor at 5 µM; 96,000 tested, under 10 active;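 active = activation factor of at least 2 at 5 µM in the primary screen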;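 also: 0 = wells with 2.5 mM tranylcypromine and 1 = vehicle-only wells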
Cav3 T inh = Cav3.2 calcium influx blockers – cell-based, Fluo-4 calcium fluorescence, FDSS, MLSMR library, primary screen; B-score at 10 µM; hit rate 4% among 100,000; Voltage-dependent T-type calcium channel subunit alpha-1H (Homo sapiens), O95180; AID 449739, 2010; Cav3.2-expressing cells; hits give low values;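 active = single-dose well whose peak fluorescence ratio is a statistical outlier from its plate by either plate-standardised score or position-corrected B-score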
CYP2C9 activ = human CYP2C9 activators, primary screen, biochemical, luminescence. activation factor at 5 µM. recombinant CYP2C9, luciferin-H conversion; hits give high values; factor 1 = untreated enzyme, 0 = blocked. Cytochrome P450 2C9 (Homo sapiens), P11712. hit rate 1.4% among 96,000;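 active = activation factor of 2 or more for CYP2C9 at a 5 µM dose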;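 also: 0 = sulfaphenazole-blocked wells and 1 = vehicle-only wells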
An asterisk follows results filed as active; ! = a repeat was not active. Rows were chosen to be rich in hits. Some 27% of all compounds tested hit in one or more screens of this group.

`Cc1cc(C)n(Cc2ccc(NC(=O)c3nn(C)cc3[N+](=O)[O-])cc2)n1` gave CYP2C9 inhib 32, CYP2C19 inhib 24, CYP2C19 activ 0.8, Cav3 T inh -1.3 and CYP2C9 activ 0.7.
`CCC(Sc1nc2cc3c(cc2c(=O)n1Cc1ccco1)OCO3)C(=O)NCCOC` (stereo unspecified) gave CYP2C9 inhib 26, CYP2C19 inhib 39, CYP2C19 activ 0.6, Cav3 T inh 1.8 and CYP2C9 activ 0.7.
`CC(=O)NCCc1ccc(S(=O)(=O)Nc2cccnc2)cc1` gave CYP2C9 inhib 5, CYP2C19 inhib 19, CYP2C19 activ 0.8, Cav3 T inh -0.47 and CYP2C9 activ 1.
Screening Cc1cc(C)c2c(CN3CCN(C/C=C/c4ccccc4)CC3)cc(=O)oc2c1 returned CYP2C9 inhib 69*, CYP2C19 inhib 51*, CYP2C19 activ 0.5, Cav3 T inh -0.079 and CYP2C9 activ 0.3.
`CCc1nc(N)c(C#N)c(-c2ccc(OC)c(OC)c2)c1C` gave CYP2C9 inhib -11, CYP2C19 inhib -5, CYP2C19 activ 1.1, Cav3 T inh -0.15 and CYP2C9 activ 1.1.
Screening N#C/C(Cn1c[n+](NC(=O)Nc2ccccc2)cn1)=N/O returned CYP2C9 inhib 19, CYP2C19 inhib 18, CYP2C19 activ 0.8, Cav3 T inh -0.0032 and CYP2C9 activ 0.8.
`O=C(N/C=N/OCc1ccc(Cl)cc1Cl)NOCc1c(Cl)cccc1Cl` gave CYP2C9 inhib -12, CYP2C19 inhib -15, CYP2C19 activ 1.1, Cav3 T inh 0.86 and CYP2C9 activ 1.1.
`Cc1ccc2c(CC(=O)OCn3nnc4ccccc4c3=O)coc2c1` gave CYP2C9 inhib 11, CYP2C19 inhib -3, CYP2C19 activ 1, Cav3 T inh -1 and CYP2C9 activ 0.9.
For COc1cc(C2=NOC(C(=O)N3CCOCC3)C2)cc(OC)c1OC (stereo unspecified) the results were CYP2C9 inhib -11, CYP2C19 inhib -11, CYP2C19 activ 1.1, Cav3 T inh 0.39 and CYP2C9 activ 1.1.
O=C(CCC(=O)Nc1nnc(C2CCCCC2)s1)NCC1CCCO1 (stereo unspecified) was read as CYP2C9 inhib 12, CYP2C19 inhib -4, CYP2C19 activ 1, Cav3 T inh 0.18 and CYP2C9 activ 0.9.
`CC1(C(=O)O)CCC(C(=O)NC2CCCCCC2)C1(C)C` (stereo unspecified) gave CYP2C9 inhib -17, CYP2C19 inhib -21, CYP2C19 activ 1.2, Cav3 T inh 0.36 and CYP2C9 activ 1.2.
For Cc1sc2nc(CN(C(=O)NC3CCCCC3)C3CCCCC3)[nH]c(=O)c2c1C the results were Cav3 T inh 0.71.
Screening CCOc1cc(C)c(S(=O)(=O)Nc2ccc(Cl)cn2)cc1C returned CYP2C9 inhib 95*, CYP2C19 inhib 78*, CYP2C19 activ 0.2, Cav3 T inh -0.084 and CYP2C9 activ 0.1.
`Cc1ccc(S(=O)(=O)NCCNc2ccc([N+](=O)[O-])cc2C(F)(F)F)cc1` gave CYP2C9 inhib 77*, CYP2C19 inhib 49, CYP2C19 activ 0.5, Cav3 T inh -4.6 and CYP2C9 activ 0.2.
`O=C(c1ccc(F)cc1)N1CCN(Cc2ccccc2Br)CC1` gave CYP2C9 inhib 69*, CYP2C19 inhib 98*, CYP2C19 activ 0, Cav3 T inh -0.49 and CYP2C9 activ 0.3.
Screening Cc1nc(-c2ccccc2)sc1C1(C)CC(c2ccc(C#N)cc2)=NO1 (stereo unspecified) returned Cav3 T inh 0.28.
For Cc1cc(C)cc(N(CC(=O)NC2CCCCC2)C(=O)CCC(=O)Nc2cc(C)ccn2)c1 the results were CYP2C9 inhib 46, CYP2C19 inhib 46, CYP2C19 activ 0.5 and CYP2C9 activ 0.5.
Screening CC(=O)N(Cc1c(C)nn(-c2ccccc2)c1Cl)c1ccc(Cl)cc1 returned CYP2C9 inhib 49, CYP2C19 inhib 90*, CYP2C19 activ 0.1, Cav3 T inh -8.3* and CYP2C9 activ 0.5.
`COc1ccc(-n2ncc3c(NCCCn4ccnc4)ncnc32)cc1` gave Cav3 T inh -0.0085.
For O=C(Cn1c(-c2cscn2)nc2ccccc21)Nc1ccccc1F the results were CYP2C9 inhib 11, CYP2C19 inhib 45, CYP2C19 activ 0.5, Cav3 T inh -0.4 and CYP2C9 activ 0.9.
Screening CCOc1cc(C2NC(=O)NC(C)=C2C(=O)OCc2ccccc2)ccc1O (stereo unspecified) returned CYP2C9 inhib 71*, CYP2C19 inhib 59*, CYP2C19 activ 0.4, Cav3 T inh -0.037 and CYP2C9 activ 0.3.
For COc1ccc(OC)c2c(C)cc(N3CCN(C(=O)c4ccc(Cl)cc4)CC3)nc12 the results were CYP2C9 inhib 56*, CYP2C19 inhib 40, CYP2C19 activ 0.6, Cav3 T inh -1.9 and CYP2C9 activ 0.4.
CCCCCCCCCCS(=O)(=O)N/N=C/c1ccc([N+](=O)[O-])cc1 was read as CYP2C9 inhib 36, CYP2C19 inhib 29, CYP2C19 activ 0.7, Cav3 T inh 0.23 and CYP2C9 activ 0.6.
Cc1ccccc1-c1ccc(C(=O)NCc2ccccc2)o1 was read as Cav3 T inh -0.13.
`Cc1cc(C)c2c(n1)nn1c(N3CCN(c4ccccn4)CC3)cc(C)nc21` gave CYP2C9 inhib 34, CYP2C19 inhib 27, CYP2C19 activ 0.7 and CYP2C9 activ 0.7.
c1ccc(CN(CC2=NCCN2)c2ccccc2)cc1 was read as Cav3 T inh -2.8*!.
For COc1cc(/C=N/n2cnnc2)ccc1OCc1ccccc1 the results were CYP2C9 inhib 68*, CYP2C19 inhib 70*, CYP2C19 activ 0.3, Cav3 T inh 0.25 and CYP2C9 activ 0.3.
Screening Cc1ccccc1Oc1cccc(C(=O)/C(C#N)=C/N(C)C)c1 returned CYP2C9 inhib 79*, CYP2C19 inhib 89*, CYP2C19 activ 0.1, Cav3 T inh -0.92 and CYP2C9 activ 0.2.
Screening O=C(NCCC1=CCCCC1)C1CCCN(S(=O)(=O)c2cnc[nH]2)C1 (stereo unspecified) returned CYP2C9 inhib 66*, CYP2C19 inhib 96*, CYP2C19 activ 0, Cav3 T inh -0.23 and CYP2C9 activ 0.3.
